Compounds without any hit were thinned out: in the full panel of roughly 83,000, 20% have a hit.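 Growth was measured after 48 h exposure to one concentration of compound in 96-well plates. Values under 10 count as active.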 A number with no mark means an inactive call. The source made the active and inactive calls.
Key:
Test in all cases: NCI-60 one-dose screen, 48 h (100 = growth as untreated, 0 = no growth, -100 = all killed)
Details in all cases: 10 µM unless noted
[1] = test system: SR leukemia
[2] = test system: RPMI-8226 leukemia
[3] = test system: OVCAR-8 ovarian
[4] = test system: OVCAR-5 ovarian
[5] = test system: OVCAR-4 ovarian
[6] = test system: SK-OV-3 ovarian
[7] = test system: IGROV1 ovarian
[8] = test system: OVCAR-3 ovarian
[9] = test system: HS 578T breast
[10] = test system: NCI/ADR-RES ovarian
[11] = test system: T-47D breast
[12] = test system: BT-549 breast
[13] = test system: MDA-MB-435 melanoma
[14] = test system: SW-620 colon
[15] = test system: MCF7 breast
[16] = test system: HCT-116 colon
[17] = test system: HCC-2998 colon
[18] = test system: KM12 colon

Row | SMILES | growth [1] | growth [2] | growth [3] | growth [4] | growth [5] | growth [6] | growth [7] | growth [8] | growth [9] | growth [10] | growth [11] | growth [12] | growth [13] | growth [14] | growth [15] | growth [16] | growth [17] | growth [18]
1 | O=C(Cc1ccc(/C=C/C(=O)c2ncc[nH]2)cc1)Nc1cc(F)c(F)c(F)c1 | 14.9% | 0.541% (active) | 41.7% | 80.7% | 72.7% | 103% | 55.8% | 3.93% (active) | 37% | 66.5% | 49.9% | 66.7% | 51.2% | 13.1% | 10.4% | 15.8% | 75.2% | 24.7%
2 | Nc1cc(-c2ccc(Cl)cc2)nn1-c1nnc(/C=C/c2ccco2)c(=O)[nH]1 | 38.1% | 43.3% | 24.8% | 60.9% | 29.1% | 60.7% | 35% | 37.9% | 74.1% | 5.73% (active) | 62.7% | 72% | 62.8% | 49.3% | 45.9% | 41% | 48.5% | 56%
3 | CC(C)n1c2ccc(Br)cc2c2c3c(c4c5ccccc5ccc4c21)C(=O)NC3=O | 61.6% | 91.6% | 100% | 87.7% | 94.2% | 105% | 84.8% | 94.2% | 108% | 93.2% | 63.3% | 95.9% | 92.4% | 101% | 86.2% | 85.2% | 103% | 52.7%
4 | O=C(NC1CCC(Br)CC1)C1CCCC(S(=O)(=O)NC2CCCCC2)C1 (stereo unspecified) | 21.1% [25 µM] | 2.82% [25 µM] (active) | 7.56% [25 µM] (active) | 39.2% [25 µM] | 4.59% [25 µM] (active) | 1.87% [25 µM] (active) | 27.4% [25 µM] | 14.3% [25 µM] | 46.1% [25 µM] | 3.69% [25 µM] (active) | -9.71% [25 µM] (active) | 21.6% [25 µM] | 14.4% [25 µM] | 31.2% [25 µM] | 6.38% [25 µM] (active) | 17% [25 µM] | 24.6% [25 µM] | 16.9% [25 µM]
5 | Cc1ccc(-c2csc(NC(=O)CSc3nc(N)cc(N)n3)n2)cc1 | 42.9% | 44% | 71% | 91.2% | 64% | 88% | 74.1% | 73.2% | 87.6% | 51.8% | 19.6% | 52.1% | 63.2% | 93.6% | 50.6% | 41.8% | 86.8% | 77.5%
6 | CC/C(=C(/c1ccc(O)cc1)c1ccc(OCCN2CCCCC2)cc1)c1ccc(OC)cc1 | -23.3% (active) | 62.6% | 91.5% | 90.9% | 90.4% | 99.3% | 85.3% | 66.1% | 92.2% | 77.6% | 43.4% | 79.2% | 13.2% | 73.5% | 11.5% | 27.9% | 87.2% | 52.4%
7 | COC12C=C/C(=C(/C(=O)OCCSc3ccnn3C)C(=O)CCCCCCCCC3(OC)C=C/C(=C(/C(=O)OCCSc4ccnn4C)C(=O)CCCCCCCC1)O3)O2 | -7.77% (active) | -8.92% (active) | 17.3% | 37% | 20.4% | 75.1% | -3.71% (active) | 5.79% (active) | 39.4% | 25.2% | 33.2% | -22.7% (active) | -3.93% (active) | 18.5% | 14.7% | -38.5% (active) | -86.1% (active) | -57.6% (active)
8 | Cc1ccccc1N1CCN(C(=S)c2ccccc2)CC1 | 104% | 115% | 96.4% | 93.4% | 90.6% | 98.1% | 57.2% | 108% | 106% | 102% | 89.1% | 88.5% | 103% | 98.3% | 88.2% | 91.9% | 75.3% | 112%
9 | O=c1ccc2ccc(OCCN3CCCCC3)cc2o1 | -35.7% (active) | -23.8% (active) | 95.2% | 102% | 113% | 82.7% | 110% | 113% | 96.5% | 99.9% | 95.5% | 100% | 101% | 93.9% | 106% | 89% | 98% | 104%
10 | COc1cc2c(c(OC)c1OC)C(=O)CC(c1cccc(C(=O)Nc3ccc(C#N)cc3)c1)O2 (stereo unspecified) | 41.2% | 29.7% | 42.9% | 102% | 55.2% | 104% | 88.5% | 74.5% | 92.4% | 52.4% | 9.48% (active) | 33% | 63% | 97.8% | 48.7% | 56.2% | 98.2% | 79.1%
11 | C[C@H](c1nc2ccc(C#N)cc2[nH]1)[C@H]1CC[C@H]2[C@@H]3CCC4=CC(=O)CC[C@]4(C)[C@H]3CC[C@]12C | 34.6% | 20.3% | 79.6% | 85.3% | 46% | 80% | 66.9% | 72.1% | 63.4% | 67.5% | 29.4% | 58.9% | 84.2% | 89.1% | 59.5% | 49.7% | 67.4% | 68.9%
12 | Clc1ccc(-c2cc(-c3ccccc3)nc(N3CCN(CCCNc4ccnc5cc(Cl)ccc45)CC3)n2)cc1 | 5.44% (active) | 4.72% (active) | -47.5% (active) | 33.5% | 9.85% (active) | 106% | -62.4% (active) | -47.9% (active) | -17.9% (active) | 36% | -56.1% (active) | 100% | -61.8% (active) | -42.3% (active) | -18.5% (active) | -79.6% (active) | -73.4% (active) | 3.69% (active)
13 | COCC(=O)Oc1cc(-c2ccc(C)cc2C)c(OC(=O)COC)c(-c2ccc(C)cc2C)c1 | 20.6% | 34.2% | 59.5% | 38.1% | 50.5% | 66.2% | 50.1% | 51.9% | 55% | 68.2% | 43.7% | 56.6% | 59.6% | 43.2% | 41% | 17.7% | 88% | 44.8%
14 | c1cc(OCCN2CCCC2)ccc1CNc1ccc2nc(CCC3CCCCC3)[nH]c2c1 | 7.84% (active) | -8.82% (active) | 43% | 67.5% | 56.7% | 99.3% | 46.3% | 49.6% | 44.1% | 85% | -11.5% (active) | 82.5% | -50.7% (active) | 8.87% (active) | 3.44% (active) | 15.3% | 19.7% | 52.5%
15 | Cc1cccc(NC(=O)N/C(N)=N/c2nc3ccccc3s2)c1 | 27.1% | 26.4% | 35.5% | 56.4% | 56.9% | 35.2% | 36.9% | 8.85% (active) | 23.8% | 15% | 35.5% | 57.2% | 2.83% (active) | 34.3% | 21.9% | 23.8% | 56.4% | 25.1%
16 | Nc1c(Br)cc2c(c1Br)Cc1cc([N+](=O)[O-])ccc1-2 | 64.3% | 91.3% | 95.4% | 112% | 85.4% | 92.2% | 135% | 111% | 104% | 104% | 58.3% | 110% | 108% | 103% | 33.8% | 95.3% | 104% | 99.1%
17 | CN(C)C1CN(C(=O)c2cc(-c3ccc4ncnc(N5CCc6cc(F)c(Cl)cc65)c4c3)cnc2N)C1 | 13.3% | -10.8% (active) | 16% | 28.1% | 5.94% (active) | 23.1% | -33.6% (active) | -16.5% (active) | -24.1% (active) | 21.1% | 4.73% (active) | -12.8% (active) | 9.39% (active) | 19.1% | 5.85% (active) | 10.6% | 15.3% | 18.2%

Reference: PubChem BioAssay (NCI)
